IL1B secr inh: qHTS for Inhibitors of Inflammasome Signaling: IL-1-beta AlphaLISA Primary Screen. AID 743279, 2014. 4.7% of 360,000 active. THP-1 LPS/ATP IL-1B secretion, AlphaLISA, 16 h; stronger effect = lower value. activity change, % at 57.5 µM; in the data active = activity change below about -50%; inconclusive = mostly about -30% to -49%
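THP-1 cells pretreated 1 hr with compounds (up to 57.5 uM final), then stimulated with LPS (250 ng/mL final) plus ATP (1.25 mM final); secreted IL-1B measured by AlphaLISA after 16 hr, decreased signal indicating inhibition.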
uPA surface inh: qHTS for Inhibitors of Cell Surface uPA Generation; cell surface uPA generation assay, qHTS; Potency, µM (top dose mostly 38.3 µM), most hits filed as inhibitors; AID 540303, 2011; 0.31% of 330,000 active; active = well fitted inhibition curve with a large enough effect; inconclusive = small, poorly fitted or top-dose-only effect; inactive = no such curve, though single readings can be large or run the other way; tested in mouse RAW 264.7 cells; also: nearly all actives have a fitted effect of over 55% in size
DT40 TDP1 CPT: qHTS for Inhibitors of human tyrosyl-DNA phosphodiesterase 1 (TDP1): qHTS in cells in presence of CPT; chicken DT40 Tdp1-/-;hTDP1 cells + 20 nM CPT, ATP luminescence, 48 h; Potency, µM (doses to about 46.2 µM), usual class: inhibitors; 12% of 420,000 active; AID 686979, 2013; also: nearly all actives have a fitted effect of over 55% in size
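Cell growth measured by CellTiter-Glo luminescence after a minimum 48 h, 37 C compound exposure with 20 nM CPT in Tdp1-knockout DT40 cells stably expressing hTDP1, seeded 400/well; qHTS titration format.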
DT40 TDP1 no CPT: qHTS for Inhibitors of human tyrosyl-DNA phosphodiesterase 1 (TDP1): qHTS in cells in absence of CPT; DT40 Tdp1-/- hTDP1 cells, no CPT, ATP luminescence, 48 h; Potency, µM (top dose mostly 46.2 µM), hits mostly inhibitors; 15% of 420,000 active; AID 686978, 2013; also: nearly all actives have a fitted effect of over 55% in size
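Chicken DT40 Tdp1-/- cells complemented with human TDP1, screened without camptothecin (DMSO vehicle only), 400 cells/well. Compounds pin-transferred, cells incubated at 37 °C for at least 48 hr. Growth read as ATP-dependent luminescence (CellTiter-Glo, 30 min at RT).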
HT1080 IDH1KD tx: qHTS for induction of synthetic lethality in tumor cells producing 2HG: qHTS for the HT-1080-IDH1KD cell line; Potency, µM (series often up to 46.1 µM), usual class: cytotoxic; HT-1080 IDH1 knockdown viability, ATP luminescence, 48 h; AID 686971, 2013; 2% of 360,000 active
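In this qHTS, HT-1080 cells depleted of IDH1 are exposed for 48 h at 37 °C to compound titrations. Toxicity is scored from CellTiter-Glo luminescence, with DMSO as full viability and medium alone as none.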
HT1080NT lethal: qHTS for induction of synthetic lethality in tumor cells producing 2HG: qHTS for the HT-1080-NT fibrosarcoma cell line; 1.6% of 360,000 active; AID 686970, 2013; Potency, µM (doses to about 46.1 µM), hits mostly cytotoxic; HT-1080-NT fibrosarcoma viability, CellTiter-Glo ATP luminescence, 48 h;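 also: NT is the 2HG producing partner of a matched IDH1 knockdown line; nearly all actives have a fitted effect of over 55% in size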
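HT-1080-NT fibrosarcoma cells (2HG-overproducing), 750 cells/well in RPMI with 5% FBS, dosed after 2 h and incubated 48 h at 37C. CellTiter-Glo luminescence normalized to DMSO and no-cell wells; concentration-response curves fitted and classed.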
Numbers stand for hits; n = inactive; u = inconclusive; x = not tested or not shown; [ ] = dose if it differs, or a comment. Rows were chosen to be rich in hits. Some 19% of all compounds tested hit in one or more screens of this group. Unless noted, calls follow the shape of the dose curve; as a rule, active = well fitted curve in the direction sought with a large enough effect; inconclusive = small, poorly fitted or top-dose-only effect, or another doubt; inactive = no such curve, though single readings can be large; an effect the other way counts as inactive or inconclusive.

SMILES	IL1B secr inh	uPA surface inh	DT40 TDP1 CPT	DT40 TDP1 no CPT	HT1080 IDH1KD tx	HT1080NT lethal
CCCCN(CC)CCNC(=O)C1CCCN(c2ncnc3onc(C)c23)C1 (stereo not drawn)	x	x	n	n	x	x
CCc1ccc2c(c1)c(N=NC1=NC(=O)CS1)c(O)n2C	n	n	n	16µM	n	n
COC(=O)c1ccc(S(=O)(=O)N2CCCCCC2)cc1	n	n	n	n	n	n
CCN(CC)CCn1c(NCc2ccc3c(c2)OCO3)nc2ccccc21	n	n	13µM	16µM	n	n
CC[n+]1c(/C=C2\Sc3ccccc3N2C)ccc2cccc(C)c21	-100	x	0.52µM	0.52µM	10µM	13µM
O=C(Nc1ccccc1-c1ccccc1)c1ccc(Cl)c([N+](=O)[O-])c1	-100	n	n	u	u	u
OCCC1CN(Cc2nc3ccccc3[nH]2)CCN1C1CCCC1 (stereo not drawn)	n	n	n	n	n	n
CCOC(=O)c1c(N)sc2c(OCC)c(Br)ccc12	n	n	u	u	u	u
CCOCc1cc(CN2CCN(c3ccccc3OC)CC2)c(O)c2ncccc12	x	x	5.2µM	5.2µM	x	x
O=C(O)Cc1ccc(-c2ccccc2-c2ccccc2)cc1	n	n	14.6µM	20.6µM	n[9.24 µM]	n
CCCC(=O)OCCNc1cc(SCc2ccco2)c2nonc2c1[N+](=O)[O-]	u	n	u	u	23µM	u
COc1ccc(N2CCN(C(=O)C3CCCN(S(=O)(=O)c4cccc5cccnc45)C3)CC2)cc1 (stereo not drawn)	n	n	16µM	u	n	n
O=C(CC[C@H]1O[C@@H](n2ccc(=O)[nH]c2=O)[C@H](O)[C@@H]1O)N[C@@H](Cc1ccccc1)C(=O)NCc1ccccc1	n	x	n	n	n	n
COc1ccc(N2CCN(C(=O)C3CCCN(S(=O)(=O)c4ccc5c(c4)oc(=O)n5C)C3)CC2)cc1 (stereo not drawn)	n	n	12µM	10µM	n	n
Cc1cc(Cl)ccc1NC(=O)CCn1nc(C)c2c(C)n(-c3ccccc3)nc2c1=O	x	x	u	n	x	x
COc1ccc([C@H]2CC(=O)C=C(c3ccc(OC)c(OC)c3)C2)cc1	u	n	12µM	u	n	n
O=C(O)c1cccc(-c2csc(C(O)c3cccc(Cl)c3)n2)c1 (stereo not drawn)	n	x	n	n	n	n
O=C(CSc1ccc(-c2ccccn2)nn1)Nc1ccc(F)c(F)c1	n	n	21µM	21µM	u	u
COc1cc(-c2cc(-c3ccc(F)cc3)nc(N)c2C#N)ccc1O	n	n	u	u	n	n
CN1CCN(c2oc(-c3ccccc3)nc2S(=O)(=O)c2ccc(Br)cc2)CC1	u	n	16µM	u	n	n
COc1ccc(OC)c2c(/C=C/c3ccc(N(C)C)cc3)ccnc12	x	x	10µM	6.31µM	x	x
COc1ccc(NC(=O)CSc2ccc(-c3sc(C)nc3C)nn2)cc1OC	n	n	u	8.2µM	n	n
CCN1C(=O)N(S(=O)(=O)C(F)(F)F)[C@@H](c2ccccc2)C(C(=O)OC)=C1C	n	n	n	n	n	n
COc1ccc(OC)c(C2=NS(=O)(=O)N(C)C(C(=O)Nc3ccc(F)cc3F)=C2)c1	n	n	16.4µM	7.31µM	n	n
COc1ccc(NC(=O)C2CCN(S(=O)(=O)c3c(C)noc3C)CC2)cc1Cl	n	n	n	n	n	u
SMILES	IL1B secr inh	uPA surface inh	DT40 TDP1 CPT	DT40 TDP1 no CPT	HT1080 IDH1KD tx	HT1080NT lethal
CC(=O)Nc1ccc(C=NN=C2c3ccccc3-c3ccccc32)cc1	n	n	26µM	u	u	n
Cc1ccc2c(c1)cc1c(=O)n(CC(=O)N3CCCCC3)nc(C)n12	x	x	n	u	x	x
C#CC(=O)N(c1cc(OC)ccc1OC)C(C(=O)NC1CCCC1)c1cccs1 (stereo not drawn)	-120.2	n	2.31µM	2.06µM	0.731µM	0.0731µM
CCOc1ccccc1NC(=O)C(=O)N/N=C/c1ccc([N+](=O)[O-])cc1	n	n	n	n	n	n
Cc1ccc(C)c(NC(=O)C2CCCN(c3ncnc4onc(C)c34)C2)c1 (stereo not drawn)	x	x	12µM	10µM	x	x
CN(C)c1ccc(C(CNC(=O)c2ccccc2C(F)(F)F)N2CCOCC2)cc1 (stereo not drawn)	x	x	n	n	x	x
CCCCN(CC(=O)NCc1ccc(Cl)cc1)S(=O)(=O)c1ccc2c(c1)OCCO2	n	n	u	23µM	n	n
Cc1nc2ccccc2n1CCc1nc2c3ccccc3nc(=S)n2[nH]1	n	n	n	n	n	n
COc1ccc(C(N)c2csc(Nc3cc(Oc4ccccc4)ncn3)n2)cc1 (stereo not drawn)	-84.9	x	23.1µM	23.1µM	u	u
Cc1cc(N)n2ncc(-c3cccc(Br)c3)c2n1	n	n	n	n	u	u
Cc1ccc2nc(/C(C#N)=C/c3cn[nH]c3-c3ccc(F)cc3)[nH]c2c1	u	n	u	18µM	u	u
O=C(c1ccccc1)C1CC1c1ccccc1 (stereo not drawn)	n	x	u	u	n	n
O=C(NN1C(=O)/C(=C/c2cccs2)SC1=S)c1ccccc1	n	n	n	u	n	n
CC(C)(C)NC(=O)N1CCC(C(=O)O)CC1	x	x	n	n	x	x
Cc1nc(NC(=O)C2CCCC2)sc1Cc1ccc2c(c1)OCO2	n	n	u	u	n	n
COc1cc([N+](=O)[O-])ccc1NC(=O)COC(=O)c1ccc(NC(N)=O)cc1	n	n	n	n	n	u
CCN(CC)S(=O)(=O)c1ccc2oc(C(=O)NCc3ccc(C)cc3)c(C)c2c1	n	n	u	u	u	n
O=S(=O)(c1cccc(NC(=S)N2CCN(c3cccc(Cl)c3)CC2)c1)C(F)F	u	n	u	u	23µM	21µM
CC[C@]12c3[nH]c4ccccc4c3CCN1C(=O)C(CC(=O)NC/C=C(\C)CCC=C(C)C)C[C@@H]2C(=O)N1CCN(C(=O)c2ccco2)CC1 (stereo partly drawn)	-53	u	16µM	u	u	n
Cc1ccc(Nc2c(-c3ccc(N4CCOCC4)cc3)nc3cccc(C)n23)cc1	x	x	23.1µM	23.1µM	x	x
CC(CN1CCCCC1)NC(=O)c1cccs1 (stereo not drawn)	n	n	n	n	n	n
COCOCCn1cc(CN2CCS(=O)(=O)N(Cc3ccc(-c4ccc(F)nc4)cc3)C(CC(C)C)C2=O)nn1 (stereo not drawn)	n	x	u	u	n	n
Cc1nc(CC(=O)NCC2Cc3cc(F)cc(-c4ccc(F)c(C)c4)c3O2)cs1 (stereo not drawn)	x	x	n[9.04 µM]	13µM	x	x
CCc1nc2ccc(C(=O)NCCCN3CCCC3=O)cn2c1N(CC)Cc1cccc(Br)c1	n	x	21µM	u	n	n
CC(/C=C/c1ccccc1)=N\NC(=S)NC(C)C	n	n	10µM	10µM	n	n
CCOc1ccccc1N1CCN(Cc2cccc(OC)c2O)CC1	n	x	u	u	n	n
CN1c2ccccc2Oc2nnc(Cl)cc21	-51.8	n	n	n	n	n
